Bioassay records: PubChem BioAssay, National Center for Advancing Translational Sciences (NCATS)
An excerpt weighted towards active compounds, which were near 21% of everything screened.
CHX counter = Cycloheximide Counterscreen for Small Molecule Inhibitors of Shiga Toxin; cell reporter, cycloheximide protein synthesis inhibition counterscreen; max response, %; 300,000 tested, 12% active; AID 2314, 2010; in the data active = max response mostly above about 13%, no sharp cut-off; inactive = mostly below about 14%; note: read at 38.3 µM for the half of the compounds with a filed dose; 0% is about no effect
Pf growth 96h = Primary qHTS for delayed death inhibitors of the malarial parasite plastid, 96 hour incubation; P. falciparum luciferase reporter growth, 96 h; 320,000 tested, 6.9% active; AID 504834, 2011; Potency, µM (series often up to 28.7 µM), for inactives: top-dose activity change, negative = inhibition, most hits filed as inhibitors; note: potency is the fitted concentration of half-maximal effect; % is set by controls: 0 for no effect and ±100 for the full control effect
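Infected RBCs, 2% Hct / 0.05% parasitemia final; luciferase-reporter P. falciparum; cpd 96 h, 37 C, 5% CO2; luciferase detection reagent; luminescence.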
NS1 inh = qHTS Assay for Inhibitors of Influenza NS1 Protein Function | Potency, µM (highest dose often 46.1 µM), for inactives: at the top dose activity, positive = more growth | 270,000 tested, 0.4% active; calls by dose curve; note: potency is the fitted concentration of half-maximal effect; actives are rising curves; nearly all actives have a fitted effect of over 50% in size
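A cell-based growth assay was used: compounds that relieve NS1-induced slow growth of budding yeast raise OD600. Assay medium was yeast nitrogen base with ammonium sulphate and -URA supplement, pH 6.0, with 2% galactose.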
Pf growth 48h = Primary qHTS for delayed death inhibitors of the malarial parasite plastid, 48 hour incubation | P. falciparum luciferase growth in erythrocytes, 48 h | Potency, µM (doses to about 28.7 µM), without a hit: top-dose activity change, negative = inhibition, most hits filed as inhibitors | 310,000 tested, 5.9% active | AID 504832, 2011; note: potency is the fitted concentration of half-maximal effect; % is set by controls: 0 for no effect and ±100 for the full control effect
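Luciferase-expressing parasites in RBCs, 2% Hct / 0.1% parasitemia final; RPMI 1640 + 0.5% Albumax; 37 C, 5% CO2, one generation; luminescence read-out, lower signal = inhibition.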
Shiga toxin inh = A qHTS for Small Molecule Inhibitors of Shiga Toxin; 290,000 tested, 9.2% active; Vero cells, Shiga toxin protein synthesis inhibition reporter; inhibition, % at 38.7 µM; in the data active = inhibition mostly above about 28%, no sharp cut-off; inactive = mostly below about 43%; note: 0% is about no effect
Sm TGR inh = qHTS Assay for the Inhibitors of Schistosoma Mansoni Peroxiredoxins; AID 485364, 2010; Potency, µM (highest dose often 114 µM), for the others: at the top dose activity change, negative = inhibition, usual class: inhibitors; 360,000 tested, 3% active; Schistosoma mansoni thioredoxin glutathione reductase (TGR), Q962Y6; purified TGR, DTNB reduction, TNB absorbance 405 nm; note: potency is the fitted concentration of half-maximal effect; % is set by controls: 0 for no effect and ±100 for the full control effect; nearly all actives have a fitted effect of over 60% in size
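Kinetic colorimetric format: TGR-catalysed, NADPH-driven DTNB reduction monitored via TNB absorbance. Enzyme dispensed at 20 nM; compound exposure 15 min at room temperature before reaction start.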
* marks the source's active call; other numbers are inactive results; ? = inconclusive; nt = no result shown. Unless noted, calls come from the whole dose curve; as a rule, active = well fitted curve in the direction sought with a large enough effect; inconclusive = small, poorly fitted or top-dose-only effect, or another doubt; inactive = no such curve, though single readings can be large; an effect the other way counts as inactive or inconclusive.

SMILES | CHX counter | Pf growth 96h | NS1 inh | Pf growth 48h | Shiga toxin inh | Sm TGR inh
CCN(Cc1ccccc1)C1CCN(Cc2ccccc2)CC1 | -2 | 0% | -3% | ? | -9 | 5%
N#CC(C#N)=C(N)CSc1cccc[n+]1[O-] | -3 | 12µM* | nt | 5.2µM* | 15 | -3%
COc1cccc(/C=C2\SC(=O)N(CC(=O)NCCCn3ccnc3)C2=O)c1 | 11 | 18% | 7% | 12% | 29* | 4%
Nn1cnnc1N/N=C\c1ccc(-c2ccccc2[N+](=O)[O-])o1 | 17* | 38% | 2% | -6% | 12 | -18%
CCNC(=O)c1ccc(CSc2nc3ccccc3s2)cc1 | -2 | ? | 7% | 2% | -11 | -35%
Cc1ccc(CN(C(=O)c2ccco2)C(C(=O)NC2CCCC2)c2cccnc2)cc1 (configuration not stated) | -3 | 34% | -5% | ? | -12 | nt
CN(C)c1ccc(C=Nc2ccccc2)cc1 | 5 | 58% | -58% | 8% | 53 | -11%
COc1ccc(-c2noc(CN(C)CCC3CCCCO3)n2)cc1 (configuration not stated) | -5 | -28% | -1% | ? | 30 | -6%
CCCN(CCC)C(=O)c1cc(-c2ccc3c(c2)OCO3)nc2ccccc12 | 1 | 1.7µM* | -7% | nt | 12 | -12%
O=C(Nc1cccc(Cl)c1)c1ccc(OC(=S)N2CCOCC2)cc1 | 39* | -11% | nt | 370% | 103* | -1%
Cc1ccc(S(=O)(=O)N2CCCCC2)cc1NC(=O)C1CCCO1 (configuration not stated) | -3 | -4% | -2% | -8% | -6 | 2%
Cc1ccc(NC(=O)c2cc(=O)c3ccccc3o2)cc1S(=O)(=O)N1CCCCC1 | 4 | ? | nt | 6.6µM* | -2 | 7%
Cc1c(NC(=O)c2ccc(-c3ccc(F)cc3)o2)cccc1-c1nc2ncccc2o1 | nt | nt | nt | nt | nt | -26%
O=C(NNc1nc(-c2ccccc2)cs1)c1ccccc1 | 19 | 2.3µM* | 22% | ? | 40 | -10%
CCOc1ccc(NC(=O)c2ccccc2O)cc1 | 12* | ? | -50% | 0% | 11 | -4%
Cc1cccc(-c2nnc(-c3ccccc3)o2)c1 | 33* | 137% | -100% | 141% | 56* | -5%
Cc1cc(C)c2nc(N3CCCC(C(=O)NCc4cccc(Br)c4)C3)sc2c1 (configuration not stated) | nt | nt | nt | nt | nt | 5%
CC(Sc1nnc2c(n1)[nH]c1ccccc12)C(=O)NC1CCCCC1 (configuration not stated) | -3 | -12% | 0% | 9.3µM* | 2 | -8%
Cc1nnc(-c2ccccc2)o1 | 3 | -17% | 3% | 4% | -1 | 13%
CC1=NNC(=S)NCCCN2CCN(CCCNC(=S)NN=C(C)C=NNC(=S)NCCCN3CCN(CCCNC(=S)NN=C1)CC3)CC2 | nt | nt | 0% | nt | nt | nt
CCCC(=O)Nc1ccc2c(c1)C(=O)NC2=O | -2 | 33% | 0% | 15% | 14 | 0%
FC(F)(F)c1cccc(NC(=S)N2CCCC2)c1 | 1 | 26% | 1% | 35% | 7 | 2%
COc1ccc2nc(NNC(=O)c3cc(=O)c4ccccc4o3)sc2c1 | 43* | ? | 5% | ? | 66* | -4%
CCCCOc1ccc(C2CC(=O)N(C)C2=O)cc1 (configuration not stated) | 20* | 73% | 12% | 42% | 32* | 1%
